Hits are enriched below; roughly 2.4% of the tested compounds scored in any of these assays.
MEKK2 mut-MEK5 = signal of MEK5 binding to mutant human MEKK2 PB1 domain | percent response, % at 10 µM | bead flow cytometry, Alexa488-MEK5 binding to MEKK2 mutant | AID 1530 | 0.35% of 290,000 active; in the data active = percent response above about 24%, passing the limit was not always enough
Arbovirus anti = arbovirus infection inhibition | inhibition, % at 10 µM | 0.37% of 200,000 active | arbovirus infection cell-based antiviral screen | AID 1251; in the data active = inhibition above about 30%
MEKK2 WT-MEK5 = raises or lowers MEK5 binding to wildtype human MEKK2 PB1 domain. AID 1531. binding response (% of control), % at 10 µM. Q9Y2U5. 1.1% of 290,000 active. bead flow cytometry, Alexa488-MEK5 binding to MEKK2 WT; actives lie on both sides; in the data active = binding response below about 67% or above about 130%
Pf gametocyte = P. falciparum stage V gametocyte viability inhibition; 0.065% of 150,000 active; inhibition, % at 10.9 µM; AID 743093; P. falciparum stage V gametocytes, ATP luminescence, 24 h;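 active = inhibition above the mean plus 3 SD of compounds within the control limits, set per campaign, cut at about 38% in these data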;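 note: 0% = DMSO wells and 100% = medium only without gametocytes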
MEKK3 PB1 HTS = raises or lowers MEK5 binding to the human MEKK3 PB1 domain; Q99759; bead-based flow cytometry, Alexa488-MEK5 binding to MEKK3; actives lie on both sides; 0 = blocked by unlabeled MEK5, 100 = vehicle; binding response (% of control), % at 10 µM; 1.4% of 290,000 active; AID 1529;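 active = binding response more than 3 SD above or below the average of its plate-row segment, actives on both sides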;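 note: Alexa488 bead fluorescence after subtracting the streptavidin-only scavenger bead signal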
* hit, by the source's call; / = no result shown; + = active, no number; [ ] = remark or other dose.

SMILES	MEKK2 mut-MEK5	Arbovirus anti	MEKK2 WT-MEK5	Pf gametocyte	MEKK3 PB1 HTS
COC(=O)c1cc(NC(=O)c2ccccc2F)cc(C(=O)OC)c1	0	12	109	18	113
O=C(O/N=C(\c1ccccc1)c1ccncc1)c1ccccc1F	4	4	-8.0*	15	104
OCCC1CN(Cc2cc(F)ccc2-n2cccn2)CCN1C1CCCC1 (centres undefined)	-1	/	101	7	101
O=C(CSc1nc(C2CCCCC2)n(-c2ccccc2)n1)NCC(F)(F)F	0	-7	107	11	145*
O=C(N/C(=C/c1cccc(Br)c1)c1nc(=S)[nH][nH]1)c1ccccc1	3	-49	101	-18	100
O=c1nc(N/N=C/c2ccccn2)cn[nH]1	-18	-11	4.0*[inhibitor]	/	3.0*[inhibitor]
O=C1CN(C(=O)/C=C/c2ccc(Cl)cc2)c2ccccc2N1	0	31*	99	-7	104
Cc1ccc(-c2csc3nc4c5ccccc5c(NCCCN(C)C)nn4c(=O)c23)cc1	65*	-28	195*	-15	107
COc1cccc(NC(=O)c2ncc(Cl)c(Cl)c2Cl)c1	-1	5	94	-4	102
CNc1ccccc1C(C)(C)c1cc(-c2cccc(OC)c2)no1	-1	32*	100	16	111
COc1cc2c(C(=O)O)c(C)n(CC(C)C)c2c2ccccc12	/	54*	/	/	/
CC(=O)Nc1ccccc1OCC(O)CS(=O)(=O)c1ccc(C(F)(F)F)cn1 (centres undefined)	5	/	107	/	106
N#C/C(=C/c1cn(-c2ccccc2)nc1-c1cccc(OCc2ccc(F)cc2)c1)C(=O)NCCCn1ccnc1	3	-37	131	-11	172*
Cc1cc(Cl)c2oc(C(=O)N(C)CC3CCOCC3)c(C)c2c1	-39	/	43*[inhibitor]	/	31*[inhibitor]
Cn1c(NC(=O)c2ccc(C(C)(C)C)cc2)cc(=O)n(C)c1=O	0	-8	100	/	101
Cc1ccc(S(=O)(=O)N2CCCC(C(=O)NCCc3ccc(S(N)(=O)=O)cc3)C2)cc1 (centres undefined)	0	/	96	/	99
COc1ccc(-c2csc(NC(=O)C3=NN(c4ccccc4)C(=O)CC3)n2)cc1	-6	31*	91	21	100
COc1cccc(OC)c1C(=O)NC(C)C12CC3CC(CC(C3)C1)C2 (centres undefined)	2	43*	106	/	107
Cc1ccc(C2(C)NC(=O)N(CC(=O)N(Cc3ccccc3)C(C)(C)C)C2=O)cc1 (centres undefined)	-9	/	91	/	93
Cc1c(C(=O)O)cccc1-c1ccc(/C=C2/NC(=O)N(c3ccccc3)C2=O)o1	2	23	-10*	/	99
COC(=O)Cc1ccc(NC(=O)c2ccccc2Br)cc1	-1	6	96	-1	99
CC(C)C(=O)n1nc(-c2cccnc2)nc1NCc1ccc(F)cc1	-4	-4	102	5	105
Cc1c(-n2c(SC(C)C(=O)NC(N)=O)nc3ccccc3c2=O)c(=O)n(-c2ccccc2)n1C (centres undefined)	8	0	104	5	103
Cc1ccc(NC(=S)NC(=O)c2ccccc2)cc1NC(=S)NC(=O)c1ccccc1	-11	/	2.0*	/	83
NS(=O)(=O)c1ccc(CCNC(=S)NC2CCCC2)cc1	-15	6	-10*	0	95
SMILES	MEKK2 mut-MEK5	Arbovirus anti	MEKK2 WT-MEK5	Pf gametocyte	MEKK3 PB1 HTS
Cc1ccc2nc(NC(=O)C3=NN(c4ccccc4)C(=O)CC3)sc2c1	22	60*	102	30	101
O=C(CCCC(=O)OCC(=O)c1ccc(Cl)cc1)NC1CCCCC1	3	/	98	/	101
O=S(=O)(c1ccc(Oc2ccc(Cl)cc2)c(S(=O)(=O)N2CCCCC2)c1)N1CCCCC1	-7	38*	88	5	88
CCc1ccc(OCC(=O)N2CC(C(N)=O)Oc3ccccc32)cc1 (centres undefined)	-2	/	100	/	100
O=C(c1ccccc1)C1CN(Cc2ccccc2)CCC1(O)c1ccccc1 (centres undefined)	3	-4	111	1	102
COc1ccc(-c2nnc(-c3ccc(N(C)C)cc3)o2)cc1	1	5	101	-4	98
COc1ccc(-c2nc(NC(=O)c3n[nH]c(=O)c4ccccc34)sc2C)cc1	-1	44*	99	3	99
CCC(=O)NC(=S)NNC(=O)COc1ccc(Br)cc1	3	-9	90	6	95
